The source made the active and inactive calls.
Tests used:
Albumin (Bos taurus) = Albumin (Bos taurus) (UniProt P02769); experiment: compounds binding labelled BSA control protein – biochemical, small-molecule microarray, Alexa647 label, 635/667 nm fluorescence, artefact control for SMM control protein annotation, profiling panel (AID 1118); conditions: BSA-A647 binding, fluorescence 635 nm, higher = more signal;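 note: score merges 667 nm emission intensity and signal-to-noise per printed compound spot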
[1] = probe aXIP binding to arrayed compounds – biochemical, NeuroSMM set, 635/667 nm fluorescence, primary screen (AID 1119); conditions: small-molecule microarray, higher = more signal, called active from +8 up or from −8 down;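 note: probe is the protein aXip251-270 applied at 1 µg/mL to compound-printed slides; binding of probe to printed compounds measured as 667 nm fluorescence plus signal to noise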
[2] = probe aNOTCH3 binding on compound microarray – biochemical, small-molecule microarray, 635/667 nm fluorescence, primary screen (AID 1120); conditions: higher = more signal;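 note: probe is a biotin-tagged antibody raised against NOTCH3 rather than NOTCH3 protein; score merges spot fluorescence near 667 nm with spot signal to noise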
[3] = probe aNOTCH2 binding on compound microarray – biochemical, small-molecule microarray, 635/667 nm fluorescence, primary screen (AID 1121); conditions: higher = more signal;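 note: score merges feature fluorescence read at 667 nm with its signal to noise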
[4] = molecular target: Carbonic anhydrase 2 (Homo sapiens) (UniProt P00918); experiment: compounds binding carbonic anhydrase 2 – biochemical, small-molecule microarray, Alexa647-labelled CAII, profiling panel (AID 1122); conditions: CAII-A647 binding fluorescence, higher = more signal
[5] = COS7 lysate on small-molecule microarray, probe aHis, 635 nm (AID 1123); conditions: COS7 cell lysate, fluorescence, higher = more signal;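 note: z-score combines 667nm fluorescence intensity with signal-to-noise per printed compound spot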
[6] = probe aLAP1 signal on lysate-treated microarray – cell lysate, small-molecule microarray, COS7 lysate, primary screen (AID 1124); conditions: probe aLAP1, fluorescence, higher = more signal;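 note: lysate comes from COS7 cells expressing LAP1 and is applied at 0.3 µg/mL; score merges spot fluorescence near 667 nm with signal-to-noise over triplicate slides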
Sam68 (KHDRBS1) = experiment: compounds binding KHDRBS1 protein – biochemical, small-molecule microarray, 635 nm fluorescence, primary screen (AID 1125); conditions: higher = more signal;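 note: score merges 667 nm channel intensity with signal to noise over triplicate slides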
[7] = tested on: Chordin-like protein 2 (CHRDL2); experiment: compounds binding chordin-like 2 – biochemical, small-molecule microarray, 635 nm fluorescence, primary screen (AID 1126); conditions: fluorescence 635 nm, higher = more signal;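 note: printed compound slides probed with Chrdl2 protein at 4 µg/mL for 1 h at 4 C; score merges 667 nm emission intensity with signal to noise over three replicate slides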
[8] = molecular target: Concanavalin-A (Canavalia ensiformis) (UniProt P02866); experiment: compounds binding concanavalin A lectin – biochemical, small-molecule microarray, Alexa647 label, 635 nm, artefact control for SMM control protein annotation, primary screen (AID 1127); conditions: ConA-A647 binding fluorescence, higher = more signal;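 note: z combines 667 nm emission intensity with signal-to-noise across three replicate slides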
[9] = compounds binding Alexa647 anti-His antibody – biochemical, small-molecule microarray, 635 nm fluorescence, artefact control for SMM control protein annotation, primary screen (AID 1128); conditions: higher = more signal;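 note: score merges feature fluorescence with signal-to-noise for each printed compound spot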
[10] = tested on: Human papillomavirus type 1a E7 protein (residues 1-88); experiment: HPV1a E7 small-molecule binders, primary screen, biochemical, small-molecule microarray, residues 1-88, 635 nm (AID 1129); conditions: small-molecule microarray binding, fluorescence 635 nm; higher = more signal
[11] = molecular target: Focal adhesion kinase 1 (Homo sapiens) (UniProt Q05397); experiment: PTK2 protein binding on printed compound slides – biochemical, small-molecule microarray, 635/667 nm fluorescence, BSA, DTT, primary screen (AID 1130); conditions: 635 nm fluorescence, higher = more signal;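 note: composite of spot emission at 667 nm and signal to noise over triplicate slides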
[12] = tested on: Fibrinogen (Alexa647-labelled); experiment: Alexa647-fibrinogen binding to printed small molecules – biochemical, small-molecule microarray, 635/667 nm fluorescence, artefact control for SMM control-protein annotation, profiling panel (AID 1131); conditions: fibrinogen-A647 binding fluorescence, higher = more signal;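 note: z-score merges 667 nm fluorescence with per-spot signal-to-noise over triplicate slides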
[13] = molecular target: Follistatin (Homo sapiens) (UniProt P19883); experiment: FST protein binding to printed compounds – biochemical, small-molecule microarray, 635/667 nm fluorescence, primary screen (AID 1132); conditions: 635 nm fluorescence, higher = more signal
[14] = molecular target: Fibroblast growth factor 2 (Homo sapiens) (UniProt P09038); experiment: basic fibroblast growth factor binding to printed compounds – biochemical, small-molecule microarray, 635/667 nm fluorescence, primary screen (AID 1133); conditions: FGF2, fluorescence 635/667, higher = more signal
[15] = JC-1 mitochondrial potential readout, lung cancer cells – cell-based, A549, JC-1 fluorescence, basal, 24 h, 100 nL, profiling panel (AID 1138); conditions: higher = more signal;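 note: A549 lung adenocarcinoma cells under basal conditions with no added stimulus; test concentration not given here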
Lefty1 = Lefty1 protein binding to printed compounds – biochemical, small-molecule microarray, 635/667 nm fluorescence, primary screen (AID 1139); conditions: fluorescence 635/667, higher = more signal
[16] = tested on: wheat germ agglutinin (Triticum aestivum), Alexa647-labelled; experiment: Alexa647-WGA lectin binding to printed small molecules – biochemical, small-molecule microarray, 635/667 nm fluorescence, artefact control for SMM control-protein annotation, profiling panel (AID 1140); conditions: WGA-A647 binding, 635 nm fluorescence, higher = more signal;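 note: score merges 667 nm feature emission with signal to noise over triplicate slides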
[17] = molecular target: Luciferin 4-monooxygenase (Photinus pyralis) (UniProt P08659); experiment: inhibition of purified Photinus pyralis luciferase – biochemical, luminescence, purified enzyme, 2006 set, primary screen (AID 1141); conditions: purified firefly luciferase, SteadyGlo luminescence, 30 min; higher = more signal, called active from +8 up or from −8 down;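 note: cell-free assay with purified firefly luciferase at 100 ng per well in PBS; test concentration not given here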
Sequence of Luciferin 4-monooxygenase (Photinus pyralis) (P08659 whole entry, looked up): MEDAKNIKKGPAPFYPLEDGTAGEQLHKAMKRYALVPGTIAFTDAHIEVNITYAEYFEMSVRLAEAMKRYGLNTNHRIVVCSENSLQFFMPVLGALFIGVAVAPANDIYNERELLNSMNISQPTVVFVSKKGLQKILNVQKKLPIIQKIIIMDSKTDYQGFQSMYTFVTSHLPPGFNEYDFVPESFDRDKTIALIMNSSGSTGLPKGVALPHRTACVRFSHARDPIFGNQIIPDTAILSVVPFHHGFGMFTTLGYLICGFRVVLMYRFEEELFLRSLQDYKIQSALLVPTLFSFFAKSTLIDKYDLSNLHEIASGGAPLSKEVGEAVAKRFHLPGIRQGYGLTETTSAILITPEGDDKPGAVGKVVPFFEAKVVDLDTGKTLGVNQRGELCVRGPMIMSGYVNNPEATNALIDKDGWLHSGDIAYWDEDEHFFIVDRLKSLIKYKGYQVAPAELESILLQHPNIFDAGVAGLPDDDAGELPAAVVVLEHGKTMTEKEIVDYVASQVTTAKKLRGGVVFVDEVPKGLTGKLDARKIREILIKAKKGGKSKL

Sequence of Focal adhesion kinase 1 (Homo sapiens) (Q05397 whole entry, looked up): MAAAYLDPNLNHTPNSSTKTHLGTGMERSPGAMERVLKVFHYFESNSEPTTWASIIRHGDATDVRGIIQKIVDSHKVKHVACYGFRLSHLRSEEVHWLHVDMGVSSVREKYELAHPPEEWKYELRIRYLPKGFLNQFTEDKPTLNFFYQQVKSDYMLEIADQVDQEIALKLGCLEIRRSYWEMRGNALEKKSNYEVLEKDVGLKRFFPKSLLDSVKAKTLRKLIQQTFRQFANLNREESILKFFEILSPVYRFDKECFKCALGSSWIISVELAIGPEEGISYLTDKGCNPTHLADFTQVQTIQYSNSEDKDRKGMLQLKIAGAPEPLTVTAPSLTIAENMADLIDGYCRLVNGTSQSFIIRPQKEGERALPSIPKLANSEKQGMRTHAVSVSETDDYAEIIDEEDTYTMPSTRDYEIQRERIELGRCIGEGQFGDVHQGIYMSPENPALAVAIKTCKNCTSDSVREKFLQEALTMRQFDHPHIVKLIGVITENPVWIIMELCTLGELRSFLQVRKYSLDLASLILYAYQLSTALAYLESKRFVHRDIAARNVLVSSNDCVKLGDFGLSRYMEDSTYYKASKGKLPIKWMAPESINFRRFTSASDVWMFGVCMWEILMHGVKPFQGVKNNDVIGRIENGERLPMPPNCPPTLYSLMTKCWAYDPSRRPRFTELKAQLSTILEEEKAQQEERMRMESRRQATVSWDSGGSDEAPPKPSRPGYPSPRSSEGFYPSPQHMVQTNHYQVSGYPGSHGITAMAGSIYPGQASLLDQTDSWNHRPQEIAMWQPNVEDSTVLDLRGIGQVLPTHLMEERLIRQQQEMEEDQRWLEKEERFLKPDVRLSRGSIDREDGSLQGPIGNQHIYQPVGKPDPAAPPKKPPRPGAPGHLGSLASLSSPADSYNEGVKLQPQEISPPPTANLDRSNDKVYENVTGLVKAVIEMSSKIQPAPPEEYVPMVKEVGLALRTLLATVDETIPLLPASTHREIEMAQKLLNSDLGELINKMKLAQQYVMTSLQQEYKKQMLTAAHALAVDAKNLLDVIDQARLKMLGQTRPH
Sequence of Fibroblast growth factor 2 (Homo sapiens) (P09038 whole entry, looked up): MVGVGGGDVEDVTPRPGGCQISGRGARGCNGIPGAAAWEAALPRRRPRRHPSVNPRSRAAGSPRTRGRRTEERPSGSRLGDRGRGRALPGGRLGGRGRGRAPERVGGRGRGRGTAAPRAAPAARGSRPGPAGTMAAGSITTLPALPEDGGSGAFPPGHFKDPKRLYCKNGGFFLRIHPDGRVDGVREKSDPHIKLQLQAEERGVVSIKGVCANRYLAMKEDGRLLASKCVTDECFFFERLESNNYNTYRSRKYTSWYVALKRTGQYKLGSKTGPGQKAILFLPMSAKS
Sequence of Concanavalin-A (Canavalia ensiformis) (P02866 whole entry, looked up): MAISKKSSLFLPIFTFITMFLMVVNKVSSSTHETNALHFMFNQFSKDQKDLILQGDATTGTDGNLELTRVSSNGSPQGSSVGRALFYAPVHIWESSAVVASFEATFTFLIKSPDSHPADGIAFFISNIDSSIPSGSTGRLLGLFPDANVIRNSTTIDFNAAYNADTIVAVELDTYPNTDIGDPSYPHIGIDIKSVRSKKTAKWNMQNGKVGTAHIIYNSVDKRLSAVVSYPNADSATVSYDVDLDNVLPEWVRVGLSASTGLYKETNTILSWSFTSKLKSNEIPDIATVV
Sequence of Follistatin (Homo sapiens) (P19883 whole entry, looked up): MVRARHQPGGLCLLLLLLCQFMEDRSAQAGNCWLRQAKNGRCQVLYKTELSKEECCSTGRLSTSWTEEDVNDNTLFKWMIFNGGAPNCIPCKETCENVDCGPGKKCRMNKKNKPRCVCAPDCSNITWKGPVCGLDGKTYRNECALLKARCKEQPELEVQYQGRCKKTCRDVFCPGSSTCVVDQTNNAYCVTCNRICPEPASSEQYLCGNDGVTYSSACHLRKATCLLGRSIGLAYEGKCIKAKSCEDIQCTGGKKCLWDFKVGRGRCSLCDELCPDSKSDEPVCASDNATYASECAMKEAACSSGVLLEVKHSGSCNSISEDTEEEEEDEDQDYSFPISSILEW
Sequence of Albumin (Bos taurus) (P02769 whole entry, looked up): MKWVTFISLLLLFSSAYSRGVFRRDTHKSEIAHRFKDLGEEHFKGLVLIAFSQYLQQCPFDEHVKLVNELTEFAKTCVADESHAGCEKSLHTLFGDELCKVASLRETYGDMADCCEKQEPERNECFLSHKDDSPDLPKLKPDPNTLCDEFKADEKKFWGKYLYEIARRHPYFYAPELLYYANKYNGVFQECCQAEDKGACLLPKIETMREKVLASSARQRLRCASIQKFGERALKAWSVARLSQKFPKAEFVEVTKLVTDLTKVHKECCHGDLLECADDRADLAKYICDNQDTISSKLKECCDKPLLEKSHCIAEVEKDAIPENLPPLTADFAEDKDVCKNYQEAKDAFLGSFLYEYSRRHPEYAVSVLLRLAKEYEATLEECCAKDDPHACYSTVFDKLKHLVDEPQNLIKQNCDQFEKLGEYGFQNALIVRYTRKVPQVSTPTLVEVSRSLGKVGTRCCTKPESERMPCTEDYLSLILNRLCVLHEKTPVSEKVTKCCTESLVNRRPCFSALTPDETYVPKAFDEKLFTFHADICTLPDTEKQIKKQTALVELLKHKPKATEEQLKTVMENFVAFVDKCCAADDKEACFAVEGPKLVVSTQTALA

Row | SMILES | composite z-score (Albumin (Bos taurus)) | composite Z-score [1] | composite z-score [2] | composite z-score [3] | composite z-score [4] | composite z-score [5] | composite z-score [6] | composite z-score (Sam68 (KHDRBS1)) | composite z-score [7] | composite z-score [8] | composite z-score [9] | composite z-score [10] | composite z-score [11] | composite z-score [12] | composite z-score [13] | composite z-score [14] | z-score [15] | composite z-score (Lefty1) | composite z-score [16] | z-score [17]
1 | CC(C)(C)N1C(=O)[C@H]2[C@H]3[C@H](O)[C@H](O)CC(=NO[C@@H]4O[C@H](CO)[C@@H](O)[C@H](O)[C@H]4O)[C@H]3CC[C@H]2C1=O | -0.383 | 0.674 (inactive) | 0.0864 | 0.0037 | 0.182 | 0.276 | -0.12 | 0.217 | 0.926 | -0.409 | 0.492 | 0.15 | -0.0244 | -1.06 | 0.86 | 0.348 | -1.43 | 0.585 | -0.297 | 0.585 (inactive)
2 | CCOC(=O)[C@H](Cc1ccccc1)NC(=O)OC1CC(CCC2CC(CC)=NO2)OC2(CCCC(COC(=O)NCCC(C)C)O2)C1 (stereo not given in full) | 0.459 | 0.257 (inactive) | -0.133 | -0.179 | 0.312 | 0.86 | -0.342 | 0.676 | 0.139 | 0.918 | 0.272 | 0.55 | 0.271 | 0.305 | 0.0871 | 0.342 | -0.0991 | -0.033 | 0.668 | 0.772 (inactive)
3 | CCOC(=O)[C@H](Cc1ccccc1)NC(=O)CCC1CC(OC(=O)NCCc2ccc(F)cc2)CC2(CCCC(COC(=O)NCCc3ccccc3OC)O2)O1 (stereo not given in full) | 0.667 | -0.449 (inactive) | -0.0984 | -0.14 | 0.303 | 1.46 | 0.854 | 1.12 | 0.405 | 1.09 | 0.949 | 1.15 | 0.165 | 0.916 | 0.818 | 0.888 | -0.366 | 1.11 | 0.441 | 0.451 (inactive)
4 | CCOC(=O)NN=C1C[C@@H](O)[C@@H](O)[C@@H]2[C@@H]3C(=O)N(C(C)(C)C)C(=O)[C@@H]3CC[C@H]12 | -0.385 | 0.288 (inactive) | 0.0431 | 0.272 | -0.257 | -0.227 | -0.207 | 0.129 | 0.743 | 0.383 | 0.322 | 0.215 | 0.064 | 0.0959 | 0.903 | 0.647 | 0.233 | 0.279 | -0.0123 | 0.0659 (inactive)
5 | CCCCC#C[C@@H]1C=C[C@H](Oc2ccc(C(=O)OC)cc2)[C@@H](COC(=O)OCC)O1 | 0.109 | -0.0877 (inactive) | -0.106 | -0.0578 | 0.39 | 0.205 | 0.0053 | 0.769 | 0.978 | 0.64 | 0.516 | 0.459 | -0.0377 | 0.531 | 0.974 | 0.585 | -0.896 | 0.309 | 0.276 | -3.64 (inactive)
6 | CO[C@H]1COC(=O)CC=C[C@H](C)[C@@H](OC)COC(=O)[C@@H](C)COC(=O)CC=C[C@@H]1C | -0.93 | 0.793 (inactive) | -0.0647 | -0.146 | -0.535 | -0.25 | -0.145 | -0.132 | 1.51 | -1.85 | -0.756 | -0.699 | -0.111 | -1.26 | 1.5 | 1.77 | 0.657 | 1.55 | -1.05 | -0.454 (inactive)
7 | C=C(C)C(=O)OCC1CN2[C@@H](CC[C@@H](C)[C@@H]2c2ccc(Br)cc2)C(=O)O1 (stereo not given in full) | 0.188 | -0.168 (inactive) | 0.0539 | -0.11 | -0.062 | 0.0971 | -0.126 | 0.671 | 0.691 | 0.59 | 0.0797 | 0.281 | 1.64 | 0.794 | 0.196 | 0.192 | 0.717 | 0.452 | 0.0513 | -0.0906 (inactive)
8 | CO[C@@H]1COC(=O)[C@@H]2CCCN2C(=O)[C@@H](C)COC(=O)CC=C[C@H]1C | 0.0417 | -0.235 (inactive) | -0.0362 | -0.14 | 0.299 | 0.148 | 0.0496 | 1.2 | 0.695 | 0.325 | 0.408 | 0.923 | -0.194 | 0.527 | 0.365 | 1.51 | -0.84 | 1.01 | -0.0639 | 1.48 (inactive)
9 | CCCCc1nc2c(c3c1C[C@H](C)OC3)CN(CCOc1ccccc1)CC2 | 0.674 | 0.202 (inactive) | 0.058 | -0.11 | 0.221 | 0.686 | 0.135 | 1.06 | 0.726 | 0.975 | 0.818 | 0.334 | -0.117 | 0.75 | 0.766 | 0.913 | 3.89 | 1.23 | 0.38 | -1.94 (inactive)
10 | CCOC(=O)[C@H](Cc1ccccc1)NC(=O)CCC1CC(OC(=O)NCc2cccc3ccccc23)CC2(CCCC(COC(=O)NCc3cccc(C(F)(F)F)c3)O2)O1 (stereo not given in full) | 0.331 | 0.0898 (inactive) | -0.124 | -0.14 | 0.138 | 0.345 | 0.131 | 0.462 | -0.0424 | 0.187 | 0.419 | 0.565 | 0.219 | 0.193 | -0.0637 | 0.0858 | 1.94 | 0.0217 | 0.0961 | -0.114 (inactive)
11 | CCN1C(=O)[C@H]2[C@H]3[C@H](O)[C@H](O)CC(=NOCC(C)C)[C@@H]3CC[C@H]2C1=O | 0.612 | -0.0562 (inactive) | 0.179 | -0.126 | 0.459 | 1.1 | -0.202 | 1.3 | 0.72 | 0.0131 | 0.768 | 1.04 | 0.627 | 0.231 | 0.84 | 0.0017 | -0.753 | 0.625 | -0.0157 | 0.887 (inactive)
